The source of these data is PubChem BioAssay.

In the assay the target is PEG-3 (UniProt Q6IN02). In words: inhibition of PEG-3 promoter-driven reporter – cell-based, HeLa, luciferase, CREF/GAPDH counter-screen panel, dose response (AID 624167). The settings on record: CREF/GAPDH counter-screens; HeLa PEG-Prom luciferase reporter, overnight, run 2, dose range 1, at 100 µM (top of the series) unless noted. A general note: A counterscreen serves to expose hits that act by an unwanted route or on another target.
Sequence of PEG-3 (Q6IN02 whole entry, looked up): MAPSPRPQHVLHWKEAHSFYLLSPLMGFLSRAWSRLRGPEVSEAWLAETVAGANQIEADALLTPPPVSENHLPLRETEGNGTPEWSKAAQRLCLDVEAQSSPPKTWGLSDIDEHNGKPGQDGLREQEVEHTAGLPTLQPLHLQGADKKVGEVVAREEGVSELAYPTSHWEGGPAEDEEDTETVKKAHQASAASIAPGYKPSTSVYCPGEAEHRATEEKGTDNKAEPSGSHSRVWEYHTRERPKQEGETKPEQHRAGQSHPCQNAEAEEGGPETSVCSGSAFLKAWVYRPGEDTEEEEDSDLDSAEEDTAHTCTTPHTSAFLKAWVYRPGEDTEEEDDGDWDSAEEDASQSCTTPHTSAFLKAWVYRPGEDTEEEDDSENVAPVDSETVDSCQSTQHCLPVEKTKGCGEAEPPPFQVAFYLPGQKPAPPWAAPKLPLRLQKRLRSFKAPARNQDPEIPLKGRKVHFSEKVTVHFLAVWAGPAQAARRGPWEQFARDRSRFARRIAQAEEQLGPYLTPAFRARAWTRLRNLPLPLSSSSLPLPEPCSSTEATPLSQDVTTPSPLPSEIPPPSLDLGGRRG
Regarding `CN(C)CCNc1ccc2ncn3c4ccc(O)cc4c(=O)c1c23`, the inhibition was found to be 99.7%.
In the case of `CC(C)N1CCc2c(sc(NC(=O)c3cc4cc([N+](=O)[O-])ccc4s3)c2C(N)=O)C1`, the inhibition came out at 101%.
On to `COc1cccc(N2CCN(CC(=O)Nc3ccccc3C(=O)NCc3ccccc3)CC2)c1`, for which the inhibition was 70.2%.
Turning to `COc1cc(N=Nc2c(O)c3ccccc3[nH]c2=O)c(OC)cc1N=Nc1ccccc1`, the inhibition is -33.1%.
The figure for `COc1ccc(-c2cc(-c3ccc(F)cc3)nc(N3CCN(C)CC3)n2)cc1` is 101%.
As to `Cc1ccc(-c2nnc(N3CCN(c4ccccn4)CC3)c3ccccc23)cc1`, the inhibition came to 101%.
The figure for `COc1cc(/C=C2\SC(=S)N(CCC(=O)N3CCCCC3)C2=O)cc(OC)c1OC` is 99%.
Regarding `Cc1nn(-c2ccccc2)c2c1C(c1ccc([N+](=O)[O-])cc1)N1C(=N2)C(=O)Nc2ccccc21` (stereo not given), the inhibition stood at 2.44%.
Regarding `CN1CCC(NC(=O)c2cc(-c3cccc(Br)c3)nc3ccccc23)CC1`, the inhibition was determined as 101%.
On to `COc1ccc(-c2sc3ccccc3c2-c2ccc(OCCN3CCCCC3)cc2)cc1`, for which the inhibition turned out to be 100%.
With `COc1ccc(C2c3ccc4ccccc4c3Oc3ncn(CCO)c(=N)c32)cc1OC` (stereo not given) the figure was 101%.
With `OC1(c2ccc(Cl)c(Cl)c2)C[n+]2ccccc2N1Cc1ccccc1` (stereo not given), the inhibition came to 101%.
With `CCCCNc1nc(=S)n(-c2ccccc2)c(C)c1C(C)=O` the figure was 98.8%; with `c1ccc(CN=C(NCc2ccccc2)NCc2ccccc2)cc1`, 102%.
Take `COc1cc(/C=C/[N+](=O)[O-])ccc1OC(=O)/C=C/c1ccc(F)cc1`: the inhibition is -151%.
With `CCCCN(C)C(=O)c1ccc(Nc2nc(C(N)CCc3ccccc3)cs2)nc1` (stereo not given), the inhibition was found to be 94.6%.
With `CCN(Cc1ccccc1)S(=O)(=O)c1ccc(C(=O)N(CCCN(C)C)c2nc3cc4c(cc3s2)OCCO4)cc1` the figure was 101%; with `Cc1ccc(C(=O)N(CCCN(C)C)c2nc3ccc(Cl)cc3s2)cc1C`, 101%.
The figure for `COc1cccc(NC(=O)CN(C)C(=O)c2cc(-c3ccc(F)cc3)nc3ccccc23)c1` is 99.1%; for `c1cncc(-c2nc(NCC3COc4ccccc4O3)c3ccccc3n2)c1` (stereo not given) it is 99.8%; for `Cn1c(=O)c(C(=O)CCl)c(N)n(Cc2ccccc2)c1=O` it is 97.2%.
On to `COc1cc(CNCCN2CCOCC2)ccc1OCc1ccc(Cl)cc1Cl`, for which the inhibition stood at 101%.
Regarding `COc1ccc(CCn2c(=N)c(C(=O)NC3CCCC3)cc3c(=O)n4cccc(C)c4nc32)cc1`, the inhibition stood at 47.1%.
`Cc1c(OCC(=O)NC2CC(C)(C)NC(C)(C)C2)ccc2c1oc(=O)c1ccccc12`: the inhibition was 101%.
With `COc1cccc(C(=O)c2sc(NC(C)C)nc2N)c1` the figure was 95.7%; with `CC1(C)CC(NC(=O)c2cccc(S(=O)(=O)N(Cc3ccccc3)c3ccccc3)c2)CC(C)(C)N1`, 102%.
As to `O=C(NC1CCCCC1)Sc1ccc(Cl)cc1`, the inhibition amounted to 101%.
As to `COc1ccc(-c2nc3c(C(=O)NCCN(C)C)cccc3c3ccccc23)cc1`, the inhibition was found to be 99.5%.
For `COc1ccc(CC(=O)N(Cc2ccccc2)c2ccccc2)cc1S(=O)(=O)N1CCOCC1`, the inhibition was found to be 91.1%.
On to `Oc1[nH]c2ccc(Br)cc2c1N=NC(=S)Nc1ccc(F)cc1`, for which the inhibition was 100%.

What is called inhibition is the drop in the measured response relative to a control, in per cent.
